Measured values from PubChem BioAssay (EPA / NIEHS).
Records with an inconclusive call do not appear. Activity calls are given as the source filed them. Rule for the calls, unless noted: active = hit-call score of the fitted dose curve at least 0.9, where 1 is the maximum; inconclusive = response in the unintended direction; inactive = score below 0.9.

What was measured:
[1] = Tanguay_ZF_120hpf_TR_legacy: (Legacy) Oregon State University Tanguay Lab 120 Hour Post-fertilization zebrafish Assay for Touch Response (AID 2283667)
Method in brief: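 5D WT embryos; static exposure to 120 hpf, 28C, sealed/dark; DMSO 0.64% v/v final. TR scored present/absent; dead embryos excluded. Pos ctrl 5uM trimethyltin chloride.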

[2] = CCTE_Padilla_ZF_144hpf_TERATOSCORE: (Legacy) CCTE's 144 Hour Post-fertilization zebrafish Assay Teratoscore, Padilla Lab (AID 2283679; active = hit-call score of the fitted dose curve at least 0.9, where 1 is the maximum; inactive = score below 0.9;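 for AC50: zebrafish embryos with chorions exposed by immersion from 6-8 hpf to 5 dpf with daily renewal; teratogenicity score from eye scoring of death hatching and malformations at 144 hpf; higher score means more developmental defects relative to DMSO baseline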)
Method in brief: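 Larvae scored by eye at 144 hpf for death, hatching and malformations after a day in clean Hanks'. Before that, daily-renewed exposure at 80 uM (0.4% DMSO, 26C) from roughly 6-8 hpf through 5 dpf, 4 embryos per chemical.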

[3] = STM_H9_OrnithineISnorm_perc: Stemina devTOX quickPredict H9 human embryonic stem cell (hESC)-based Assay for Ornithine (ORN) Metabolite Biomarker, Normalized (AID 2283712; active = hit-call score of the fitted dose curve at least 0.9, where 1 is the maximum; inactive = score below 0.9;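 note: ornithine released into spent medium during last day measured by mass spectrometry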)
Method in brief: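 Undifferentiated H9 hESCs exposed 72 h with daily media and compound renewal; final 24-h conditioned medium analysed by UPLC-HRMS. Ornithine peak area normalised to spiked C13 standard and to median 0.1% DMSO control; viability by CellTiter-Fluor.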

[4] = STM_H9_CystineISnorm_perc: Stemina devTOX quickPredict H9 human embryonic stem cell (hESC)-based Assay for Cystine (CYSS) Metabolite Biomarker, Normalized (AID 2283713; active = hit-call score of the fitted dose curve at least 0.9, where 1 is the maximum; inactive = score below 0.9)
Method in brief: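 Undifferentiated H9 hESCs exposed 72 h, compound and media replaced every 24 h; final 24-h media analysed by UPLC-HRMS. Cystine normalized to C13 spike-in standard and median 0.1% DMSO control.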

[5] = STM_H9_OrnCyssISnorm_ratio: Stemina devTOX quickPredict H9 human embryonic stem cell (hESC)-based Assay for Ornithine (ORN):Cystine (CYSS) Ratio (AID 2283714)
Method in brief: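 Steps: H9 hESCs in pluripotent state dosed 72h, medium plus compound renewed every 24h; conditioned medium from the final 24h deproteinized in 40% acetonitrile; ORN and CYSS quantified by UPLC-HRMS with C13 spike-ins; ratio relative to vehicle.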

[6] = CEETOX_H295R_MTT_cell_viability: Viability Assessment in the CeeTox HT-H295R MTT Assay (AID 2283718; active = hit-call score of the fitted dose curve at least 0.9, where 1 is the maximum; inactive = score below 0.9)
Method in brief: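 MTT reduction (0.5 mg/ml, 4 h at 37 C; absorbance at 570 and 650 nm) gave viability as background-corrected percent change versus controls. H295R cells had 48 h forskolin (10 uM) prestimulation, then 48 h chemical exposure at 0.1% DMSO.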

[7] = Tanguay_ZF_120hpf_ActivityScore_legacy: (Legacy) Oregon State University Tanguay Lab 120 Hour Post-fertilization zebrafish Assay Score for Activity (AID 2283742);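 for AC50: dechorionated Tropical 5D wild-type zebrafish embryos held singly per well; static exposure from 6 hpf until 120 hpf at 28 °C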
Method in brief: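 Embryos are staged, enzymatically dechorionated at 4 hpf, placed individually at 6 hpf, then held in test chemical (0.64% DMSO) at 28C until 120 hpf. Mortality and malformations are scored by brightfield, with non-mortality endpoints skipped for dead embryos.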

[8] = ArunA_CellTiter_hNC: Viability Assessment in the ArunA Biomedical's Oris Neural Crest (hNC) Cell Migration Assay (AID 2283752)
Protocol: ArunA_CellTiter_hNC is a cell-based, single-readout assay that uses human H9-derived embryonic neural crest stem cells (hNC). Measurements were taken 72 hours after chemical dosing in a 96-well plate.ArunA_CellTiter_hNC is an assay component measured from the ArunA_CellTiter_hNC assay. It is designed to make measurements of viability, a form of viability reporter, as detected with fluorescence intensity signals by HCS Fluorescent Imaging technology. Data from the assay component ArunA_CellTiter_hNC was analyzed at the endpoint, ArunA_CellTiter_hNC, in the positive analysis fitting direction relative to DMSO as the negative control and baseline of activity. […]
To assess the hNP and hNC migration and cell titer endpoints, 60,000 cells per well were plated onto Matrigel in basal growth medium with LIF and bFGF in a 96-well plate format. […] Cell viability in the detection zone was quantitated using a Flexstation3 microplate reader (ex494 nm/em 517 nm). Corresponding cell titer endpoints were assessed for the hNP and hNC cells using the Promega CellTiter Aqueous One Solution Cell Proliferation Assay (Cat no. G3581; CellTiter 96). Finally, to gain insight into the mechanisms by which cells migrate into the detection zone, Ki-67 expression was quantified for 10 additional chemicals in the hNP and hNC systems. […]

[9] = read-out: Cytochrome P450 (CYP24A1_1), CYP24A1 (gene 1591); test: LTEA_HepaRG_CYP24A1_1: Life Technologies and Expression Analysis (LTEA) Assay for Cytochrome P450 (CYP24A1_1) using HepaRG (AID 2283671; active = hit-call score of the fitted dose curve at least 0.9, where 1 is the maximum; inactive = score below 0.9); conditions: mRNA level, 48 h; actives raise or lower the signal
Method in brief: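 In this test, gene induction or suppression of CYP24A1 in human HepaRG liver cells is measured by qRT-PCR after 48 h chemical treatment (eight concentrations, maximum 100 uM). Values are fitted bidirectionally relative to DMSO.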

[10] = test system: Thyroperoxidase (TPO), gene 445522; test: CCTE_Simmons_GUA_TPO: CCTE's Guaiacol Assay for Thyroperoxidase (TPO) Inhibition, Simmons Lab (AID 2283750)
Method in brief: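 Porcine thyroid microsomes (25 ug) in 200mM potassium phosphate, preincubated 30 s at 37C with compound (8 concentrations, 5 nM–87.5 uM) and 35mM guaiacol; 1mM H2O2 starts reaction. Absorbance change at 450nm over first 80 s; loss of signal versus DMSO, three replicates.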

**Q.** Which AC50 [1] does the source give for `Clc1cc(Cl)c2c(c1)N=C1CCCCCN1C2` here?
**A.** 15.7 µM (active)

**Q.** And the AC50 [2]?
**A.** 12.2 µM (active)

**Q.** And the outcome [3]?
**A.** inactive

**Q.** What about the outcome [4] of the same compound?
**A.** inactive

**Q.** And the outcome [5]?
**A.** inactive

**Q.** And the outcome [6]?
**A.** inactive

**Q.** And the AC50 [7]?
**A.** 18 µM (active)

**Q.** For `CCCCCc1ccc(N)cc1`, which outcome [1] is on record?
**A.** inactive

**Q.** And the AC50 [2]?
**A.** 65.9 µM (active)

**Q.** And the outcome [6]?
**A.** inactive

**Q.** And the outcome [7]?
**A.** inactive

**Q.** With `O=C(Nc1ccc(Cl)cc1)Nc1ccc(Cl)c(Cl)c1` as the compound, how does the outcome [1] read?
**A.** inactive

**Q.** And the AC50 [2]?
**A.** 5.19 µM (active)

**Q.** And the AC50 [3]?
**A.** 0.000976 µM (active)

**Q.** What about the outcome [4] of the same compound?
**A.** inactive

**Q.** What about the outcome [5] of the same compound?
**A.** inactive

**Q.** What about the outcome [6] of the same compound?
**A.** inactive

**Q.** And the outcome [7]?
**A.** inactive

**Q.** And the outcome [8]?
**A.** inactive

**Q.** Which outcome [1] does the source give for `c1ccc(C[n+]2cccc3ccccc32)cc1` here?
**A.** inactive

**Q.** What about the outcome [2] of the same compound?
**A.** inactive

**Q.** What about the outcome [6] of the same compound?
**A.** inactive

**Q.** And the outcome [7]?
**A.** inactive

**Q.** Which outcome [1] does the source give for `O=C1CCC(C2CCCCC2)CC1` here?
**A.** inactive

**Q.** And the AC50 [2]?
**A.** 60.4 µM (active)

**Q.** What about the outcome [7] of the same compound?
**A.** inactive

**Q.** What does the source list for `CN(C)c1ccc(C(=C2C=CC(=[N+](C)C)C=C2)c2ccc(N(C)C)cc2)cc1`?
**A.** outcome [1]: inactive; AC50 [2]: 0.477 µM (active); AC50 [3]: 0.592 µM (active); AC50 [4]: 0.817 µM (active); AC50 [5]: 0.723 µM (active); AC50 [7]: 1.66 µM (active)

**Q.** What does the source list for `COc1cc(C(=O)NC2CCN(C)CC2)ccc1Nc1ncc2c(n1)N(C1CCCC1)CC(F)(F)C(=O)N2C`?
**A.** AC50 [1]: 36.1 µM (active); AC50 [2]: 24.1 µM (active); AC50 [3]: 0.0393 µM (active); AC50 [4]: 0.0284 µM (active); AC50 [5]: 0.0311 µM (active); AC50 [7]: 40 µM (active)

**Q.** With `Clc1ccccc1C(c1ccccc1)(c1ccccc1)n1ccnc1` as the compound, how does the AC50 [1] read?
**A.** 25 µM (active)

**Q.** What about the AC50 [2] of the same compound?
**A.** 1.53 µM (active)

**Q.** And the outcome [6]?
**A.** inactive

**Q.** What about the outcome [7] of the same compound?
**A.** inactive

**Q.** With `Cc1ccc2oc(CN(Cc3ccccc3)C(=O)Nc3c(F)cc(F)cc3F)c(-c3ccc(Cl)cc3)c2c1` as the compound, how does the outcome [1] read?
**A.** inactive

**Q.** What about the outcome [2] of the same compound?
**A.** inactive

**Q.** What about the outcome [6] of the same compound?
**A.** inactive

**Q.** What about the outcome [7] of the same compound?
**A.** inactive

**Q.** For `CCCCCCCC[Si](OCC)(OCC)OCC`, which outcome [1] is on record?
**A.** inactive

**Q.** What about the outcome [2] of the same compound?
**A.** inactive

**Q.** And the outcome [6]?
**A.** inactive

**Q.** And the outcome [7]?
**A.** inactive

**Q.** For `CCCCCCCCOC(=O)c1cc(O)c(O)c(O)c1`, which outcome [1] is on record?
**A.** inactive

**Q.** What about the AC50 [2] of the same compound?
**A.** 1.43 µM (active)

**Q.** What about the AC50 [3] of the same compound?
**A.** 2.13 µM (active)

**Q.** What about the AC50 [4] of the same compound?
**A.** 2.47 µM (active)

**Q.** And the AC50 [5]?
**A.** 2.54 µM (active)

**Q.** What about the outcome [6] of the same compound?
**A.** inactive

**Q.** What about the AC50 [7] of the same compound?
**A.** 9.16 µM (active)

**Q.** What about the outcome [8] of the same compound?
**A.** inactive

**Q.** With `COc1ccc2cc(S(=O)(=O)N[C@H](CC(=O)N[C@H](Cc3ccc(CN4[C@H](C)CCC[C@@H]4C)cc3)C(=O)N(C)C(C)C)c3ccc4c(c3)OCO4)ccc2c1` as the compound, how does the outcome [1] read?
**A.** inactive

**Q.** What about the AC50 [2] of the same compound?
**A.** 52.9 µM (active)

**Q.** What about the AC50 [3] of the same compound?
**A.** 18.4 µM (active)

**Q.** What about the AC50 [4] of the same compound?
**A.** 22.6 µM (active)

**Q.** And the AC50 [5]?
**A.** 23 µM (active)

**Q.** And the outcome [7]?
**A.** inactive

**Q.** For `O=C(OCCCCCCOC(=O)c1ccccc1)c1ccccc1`, which outcome [1] is on record?
**A.** inactive

**Q.** And the AC50 [2]?
**A.** 12.9 µM (active)

**Q.** And the outcome [7]?
**A.** inactive

**Q.** What does the source list for `CC(=O)N1CCN(c2ccc(OC[C@H]3CO[C@](Cn4ccnc4)(c4ccc(Cl)cc4Cl)O3)cc2)CC1`?
**A.** outcome [1]: inactive; AC50 [2]: 14.3 µM (active); AC50 [3]: 8.18 µM (active); AC50 [4]: 1.58 µM (active); AC50 [5]: 2.35 µM (active); outcome [6]: inactive; outcome [7]: inactive

**Q.** What does the source list for `Cc1occc1C(=O)Nc1ccc(C(=O)N2CCC(F)(F)/C(=C\C(=O)N3CCC(N4CCCCC4)CC3)c3ccccc32)cc1`?
**A.** outcome [1]: inactive; outcome [9]: inactive; outcome [2]: inactive; outcome [7]: inactive

**Q.** For `Oc1ccc2ccccc2c1`, which AC50 [1] is on record?
**A.** 33.6 µM (active)

**Q.** And the AC50 [2]?
**A.** 57.1 µM (active)

**Q.** And the outcome [6]?
**A.** inactive

**Q.** What about the AC50 [7] of the same compound?
**A.** 36.6 µM (active)

**Q.** And the AC50 [10]?
**A.** 72.8 µM (active)

**Q.** Which results are given for `CCOC(=O)O[C@H](C)OC(=O)c1ccc2c(c1)cc(C(=O)NC1CCN(C(C)C)CC1)n2Cc1cc(-c2ccc(Cl)s2)on1`?
**A.** outcome [1]: inactive; AC50 [2]: 4.27 µM (active); outcome [3]: inactive; outcome [4]: inactive; AC50 [7]: 34.8 µM (active)

**Q.** With `O=C1O[C@H]([C@@H](O)CO)C(O)=C1O` as the compound, how does the outcome [1] read?
**A.** inactive

**Q.** And the outcome [2]?
**A.** inactive

**Q.** What about the outcome [7] of the same compound?
**A.** inactive

**Q.** What does the source list for `CC(C)(C)c1cc(/C=C2\SC(N)=NC2=O)cc(C(C)(C)C)c1O`?
**A.** outcome [1]: inactive; AC50 [2]: 4.17 µM (active); outcome [3]: inactive; AC50 [4]: 5 µM (active); AC50 [5]: 3.33 µM (active); outcome [6]: inactive; AC50 [7]: 47.2 µM (active)
